Measurements reported in PubChem BioAssay.
Active and inactive are the calls of the source.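 The calls were made as follows, unless noted: active = compounds giving at least 50% inhibition in the cell-based MKP-3 phosphatase rescue imaging test; inactive = the rest.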

Legend:
[1] = inhibitors of TNFa-induced NFkB p65 translocation, primary screen, imaging, HUVEC, MLSMR starter and 10KST1 sets (AID 438;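 active = inhibition above 20% together with a positive visual image hit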;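 also: compound added about 3h40 before a 20 min TNFalpha stimulation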;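 as to inhibition: signal is the nuclear over cytoplasmic p65 intensity ratio per well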); settings: HUVEC TNFa-induced p65 nuclear translocation; cell count: measured here: nuclei count (cytotoxicity indicator), at 2.08 µM; inhibition: at 2 µM, stronger effect = higher value, 0% TNFa-plus-vehicle, 100% no-TNFa wells
[2] = inhibitors of mutant huntingtin aggregation, primary screen, imaging, exon1htt(103Q)mCFP cells, high-content imaging (AID 483;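 active = visual image review flags a hit and inhibition of aggregation exceeds 20%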;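 also: compound exposure lasted 3 days before fixation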;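 as to nuclei count: percent of the per-plate median nuclei count of sample wells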); settings: exon1htt(103Q)mCFP cell line, aggregate imaging, at 2 µM; inhibition of aggregation: stronger effect = higher value; nuclei count: measured here: cell count, toxicity
[3] = inhibitors of E-selectin induction by TNFa, primary screen, imaging, HUVEC, immunofluorescence, MLSMR starter and 10KST1 sets (AID 487;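 active = visually confirmed hit in the image check and inhibition above 20%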;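 as to inhibition: signal is fraction of cell area covered by stained E-selectin grains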;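 as to nuclei count: 100% = median nuclei count of all wells on the same plate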); settings: HUVEC TNFalpha-induced E-selectin immunofluorescence imaging, at 2 µM; inhibition: stronger effect = higher value; nuclei count: measured here: cell number, toxicity
[4] = DUSP6 inhibitors restoring Erk phosphorylation by chemical complementation, primary imaging in DUSP6-transfected HeLa (AID 609); settings: HeLa MKP-3 transfected, phospho-Erk imaging KS statistic, at 10 µM, cells stimulated with TPA for 15 min;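 as to inhibition: phospho-Erk level distribution per well compared with pooled transfected vehicle control wells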
[5] = target: Dual specificity protein phosphatase 6 (Homo sapiens) (UniProt Q16828); assay: as above; settings: HeLa MKP-3 transfected, phospho-Erk imaging KS statistic; at 10 µM; stronger effect = higher value; cells stimulated with TPA for 15 min
[6] = target: Voltage-gated potassium channel subunit beta-2 (Rattus norvegicus) (UniProt P62483); assay: KvBeta enzyme negative modulators, primary screen, biochemical, NADPH fluorescence (AID 622;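 active = fluorescence slope higher than the sample average by over 3 SD, cut at about -0.22 in these data, passing the limit was not always enough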;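 also: slope of raw intensity against log time taken from 70 to 1610 s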); settings: recombinant KvBeta, 4-cyanobenzaldehyde reduction, at 10 µM, stronger effect = higher value
[7] = target: Voltage-gated potassium channel subunit beta-2 (Rattus norvegicus) (UniProt P62483); assay: KvBeta positive modulators, primary screen, biochemical, NADPH fluorescence (AID 623;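 active = NADPH fluorescence slope more negative than the mean of all samples by about 3 SD, 99.7% confidence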;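 also: fluorescence intensity change per second fitted from 20 to 320 s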); settings: Recombinant KvBeta, NADPH fluorescence decrease slope, 10 min; at 10 µM; stronger effect = lower value
[8] = target: Alpha-2C adrenergic receptor (Homo sapiens) (UniProt P18825); assay: modulators of alpha2C/GIRK thallium flux, primary screen, cell-based, HEK293 alpha2C/GIRK1/2 (AID 624;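 active = fluorescence slope after compound addition differing from the mean of all screened samples at 99.7% confidence, in either direction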;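 also: slope of fluorescence ratio to pre-addition baseline per second over 15 to 24 s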); settings: thallium flux BTC fluorescence, at 10 µM, actives lie on both sides
[9] = inhibitors of Chlamydomonas gravitaxis, primary screen, whole organism, Chlamydomonas reinhardtii, WT vs cilia-less mutant, absorbance, 96-well (AID 463189;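 active = inhibition at or above 50% relative to wild type and mutant plate controls; inactive = inhibition below 50%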;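 also: 0% = wild type cc124 cells in DMSO and 100% = ciliumless bld1 mutant cells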); settings: OD600 absorbance, 2 days, at 10 µM, stronger effect = higher value
[10] = inhibitors of Sendai virus-induced IRF3 signaling, primary screen, TLR/RLR signaling modifier project, cell-based, Sendai virus stimulus, luciferase, 10K MLSCN set (AID 602276;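 active = inhibition at or above 50% at 10 µM; inactive = inhibition below 50%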;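 also: firefly luciferase from ISG56 promoter only with Renilla not read in this screen; 0% = Sendai virus plus DMSO and 100% = medium plus DMSO without virus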); settings: HEK293 RL24 IRF3 luciferase reporter, at 10 µM, stronger effect = higher value
[11] = inhibitors of poly I:C-induced TLR3 signaling, primary screen, cell-based, poly I:C stimulus, luciferase, 10K MLSCN set (AID 602277;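 active = inhibition of the reporter signal at or above 50%; inactive = inhibition below 50%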); settings: HEK293-TLR3 RL24 IRF3 luciferase reporter, at 10 µM, stronger effect = higher value
[12] = target: Muscarinic acetylcholine receptor M4 (Homo sapiens) (UniProt P08173); assay: compounds altering M4/GIRK thallium flux, either direction, primary screen, M4 allosteric agonist project, cell-based, HEK293 M4/GIRK, BTC-AM (AID 625;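 active = fluorescence slope after compound addition differing from the mean of all tested samples at 99.7% confidence, mostly higher but some lower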;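 also: thallium influx through GIRK channels coupled to M4 in HEK293 cells with BTC-AM dye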); settings: at 10 µM, actives lie on both sides
[13] = inhibitors of larval lipid processing in zebrafish, primary screen, whole organism, PED6 fluorescence, gall bladder and intestine (AID 686;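 active = a full or partial loss of lipid-probe fluorescence in the fish gall bladder, intestine or both, judged by eye; inactive = no fluorescence loss, or compound toxic to the fish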;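 also: larvae 5 to 7 days old with five fish per well; signal comes from phospholipase A2 cleavage of quenched PED6 carried via bile; overnight exposure to compound and PED6 before scoring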); settings: Zebrafish larvae PED6 lipid processing, fluorescence scoring; screened at 20 µM (by protocol)
[14] = measured here: cell density z-score
[15] = measured here: nuclear c-Myc green intensity z-score
[16] = measured here: nuclear pErk red intensity z-score, stronger effect = higher value

Muscarinic acetylcholine receptor M4 (Homo sapiens), sequence (P08173 whole entry, looked up): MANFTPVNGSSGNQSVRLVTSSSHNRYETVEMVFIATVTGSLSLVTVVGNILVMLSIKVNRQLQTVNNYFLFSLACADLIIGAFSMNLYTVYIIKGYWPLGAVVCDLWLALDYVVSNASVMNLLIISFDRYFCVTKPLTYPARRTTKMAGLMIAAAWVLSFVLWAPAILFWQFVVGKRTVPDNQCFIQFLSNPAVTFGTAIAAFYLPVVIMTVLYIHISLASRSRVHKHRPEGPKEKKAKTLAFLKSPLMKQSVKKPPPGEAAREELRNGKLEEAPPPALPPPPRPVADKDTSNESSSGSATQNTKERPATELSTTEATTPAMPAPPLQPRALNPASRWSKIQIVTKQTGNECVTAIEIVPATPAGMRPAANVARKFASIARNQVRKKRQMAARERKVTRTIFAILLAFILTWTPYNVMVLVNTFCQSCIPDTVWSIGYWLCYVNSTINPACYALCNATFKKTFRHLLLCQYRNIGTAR
Dual specificity protein phosphatase 6 (Homo sapiens), sequence (Q16828 whole entry, looked up): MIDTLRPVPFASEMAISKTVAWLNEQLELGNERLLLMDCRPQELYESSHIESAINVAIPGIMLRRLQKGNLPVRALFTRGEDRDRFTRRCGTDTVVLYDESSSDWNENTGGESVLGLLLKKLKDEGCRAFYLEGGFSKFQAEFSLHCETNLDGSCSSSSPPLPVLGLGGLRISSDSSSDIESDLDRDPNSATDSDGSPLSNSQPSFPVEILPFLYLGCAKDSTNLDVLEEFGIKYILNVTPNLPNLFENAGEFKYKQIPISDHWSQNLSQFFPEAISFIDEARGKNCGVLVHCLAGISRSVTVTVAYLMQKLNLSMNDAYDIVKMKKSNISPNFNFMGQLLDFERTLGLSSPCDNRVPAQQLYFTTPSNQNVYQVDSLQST
Alpha-2C adrenergic receptor (Homo sapiens), sequence (P18825 whole entry, looked up): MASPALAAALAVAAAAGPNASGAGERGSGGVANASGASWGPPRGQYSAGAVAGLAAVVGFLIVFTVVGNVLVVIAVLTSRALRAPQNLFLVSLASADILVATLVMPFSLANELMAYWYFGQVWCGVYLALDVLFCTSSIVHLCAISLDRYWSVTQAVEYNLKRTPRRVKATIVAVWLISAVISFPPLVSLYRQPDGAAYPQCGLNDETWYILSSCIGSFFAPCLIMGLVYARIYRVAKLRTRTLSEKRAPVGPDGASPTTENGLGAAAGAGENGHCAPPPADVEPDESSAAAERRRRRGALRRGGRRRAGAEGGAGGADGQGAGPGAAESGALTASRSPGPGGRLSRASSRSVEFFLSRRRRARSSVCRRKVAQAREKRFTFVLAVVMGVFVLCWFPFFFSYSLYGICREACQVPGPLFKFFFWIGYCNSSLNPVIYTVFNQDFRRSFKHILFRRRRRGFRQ
Voltage-gated potassium channel subunit beta-2 (Rattus norvegicus), sequence (P62483 whole entry, looked up): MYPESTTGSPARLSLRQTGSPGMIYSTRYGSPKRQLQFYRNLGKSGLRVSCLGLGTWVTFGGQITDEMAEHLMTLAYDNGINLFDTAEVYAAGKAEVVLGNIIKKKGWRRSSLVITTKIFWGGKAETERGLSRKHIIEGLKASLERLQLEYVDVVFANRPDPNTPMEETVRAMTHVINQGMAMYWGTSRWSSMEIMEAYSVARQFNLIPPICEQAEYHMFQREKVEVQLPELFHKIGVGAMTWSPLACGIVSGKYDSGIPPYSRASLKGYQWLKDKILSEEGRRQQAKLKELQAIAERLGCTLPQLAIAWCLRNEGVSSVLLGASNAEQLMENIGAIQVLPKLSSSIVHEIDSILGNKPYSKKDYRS

With Cc1cc(OCC(=O)Nc2ccc3oc(-c4ccncc4)nc3c2)ccc1Cl the cell count [1] was 485, the inhibition [1] was -6.9% (inactive) and the inhibition of aggregation [2] was -19.2% (inactive). For the same compound, the nuclei count [2] was 100%, the inhibition [3] was -81.7% (inactive) and the nuclei count [3] was 122%. The z-score [4, 14] was 0.451, the z-score [4, 15] was -0.406 and the z-score [4, 16] was -0.15. The inhibition [5] was 7.73% (inactive), the fluorescence slope [6] was -0.458 (inactive) and the NADPH fluorescence slope [7] was -1.3e-05 (inactive). The slope [8] was 0.00694 (inactive), the inhibition [9] was -0.755% (inactive) and the inhibition [10] was -19.3% (inactive). For the same compound, the inhibition [11] was -47.1% (inactive).
With C=CCNc1nnc(SC2CC(=O)N(c3ccc(OC)cc3)C2=O)s1 (configuration not stated) the cell count [1] was 474, the inhibition [1] was -3.2% (inactive) and the inhibition of aggregation [2] was -17.3% (inactive). For the same compound, the nuclei count [2] was 121%, the inhibition [3] was -46.1% (inactive) and the nuclei count [3] was 151%. The z-score [4, 14] was -0.38, the z-score [4, 15] was -0.537 and the z-score [4, 16] was 0.655. The inhibition [5] was 5.95% (inactive), the fluorescence slope [6] was -0.391 (inactive) and the NADPH fluorescence slope [7] was -3.8e-05 (inactive). The slope [8] was 0.00566 (inactive), the fluorescence slope [12] was 0.00596 (inactive) and the outcome [13] was “inactive”. The inhibition [9] was 34% (inactive), the inhibition [10] was 12.1% (inactive) and the inhibition [11] was -1.97% (inactive).
For COC(=O)CC1SC(=O)NC1=O (configuration not stated), the cell count [1] was 552, the inhibition [1] was -6.8% (inactive) and the inhibition of aggregation [2] was 26.4% (inactive). For the same compound, the nuclei count [2] was 110%, the inhibition [3] was -98.9% (inactive) and the nuclei count [3] was 124%. The z-score [4, 14] was -1.23, the z-score [4, 15] was -0.523 and the z-score [4, 16] was 0.399. For the same compound, the inhibition [5] was 5.26% (inactive), the fluorescence slope [6] was -0.414 (inactive) and the NADPH fluorescence slope [7] was -0.000171 (inactive). The slope [8] was 0.00686 (inactive), the inhibition [9] was 6.27% (inactive) and the inhibition [10] was 1.46% (inactive). For the same compound, the inhibition [11] was 8.22% (inactive).
In the case of Cc1ccc(SCc2[nH]nc3c2C(c2ccc(C)o2)C(C#N)=C(N)O3)cc1 (configuration not stated), the cell count [1] is reported as 571, the inhibition [1] is reported as -2.5% (inactive) and the inhibition of aggregation [2] is reported as 15.4% (inactive). The nuclei count [2] was 62.4%, the inhibition [3] was -2.7% (inactive) and the nuclei count [3] was 91.7%. It also gave a z-score [4, 14] of -2.32, a z-score [4, 15] of 1.82 and a z-score [4, 16] of 1.99. For the same compound, the inhibition [5] was 24% (inactive), the fluorescence slope [6] was -0.515 (inactive) and the NADPH fluorescence slope [7] was -5.6e-05 (inactive). The slope [8] was 0.0059 (inactive), the fluorescence slope [12] was 0.00561 (inactive) and the outcome [13] was “inactive”. For the same compound, the inhibition [9] was 25.7% (inactive), the inhibition [10] was -13.7% (inactive) and the inhibition [11] was -11.1% (inactive).
With O=C(O)CC1Sc2nc3ccccc3n2C1=O (configuration not stated) the cell count [1] was 532, the inhibition [1] was -9% (inactive) and the inhibition of aggregation [2] was -11.5% (inactive). The nuclei count [2] was 89%, the inhibition [3] was -22.4% (inactive) and the nuclei count [3] was 116%. It also gave a z-score [4, 14] of -0.312, a z-score [4, 15] of -0.637 and a z-score [4, 16] of -0.43. The inhibition [5] was 15.9% (inactive), the fluorescence slope [6] was -0.49 (inactive) and the NADPH fluorescence slope [7] was -1.3e-05 (inactive). For the same compound, the slope [8] was 0.00572 (inactive), the fluorescence slope [12] was 0.00487 (inactive) and the outcome [13] was “inactive”. For the same compound, the inhibition [9] was 27.7% (inactive), the inhibition [10] was 13.8% (inactive) and the inhibition [11] was 12.9% (inactive).
With O=C(Nc1nccs1)NC(C(F)(F)F)C(F)(F)F the cell count [1] was 620, the inhibition [1] was 10.3% (inactive) and the inhibition of aggregation [2] was -10.4% (inactive). The nuclei count [2] was 101%, the inhibition [3] was 14.4% (inactive) and the nuclei count [3] was 95.3%. For the same compound, the z-score [4, 14] was 0.47, the z-score [4, 15] was -0.00766 and the z-score [4, 16] was -0.375. The inhibition [5] was 3.49% (inactive), the fluorescence slope [6] was -0.522 (inactive) and the NADPH fluorescence slope [7] was -4.1e-05 (inactive). The slope [8] was 0.00624 (inactive), the fluorescence slope [12] was 0.00652 (inactive) and the outcome [13] was “inactive”. For the same compound, the inhibition [9] was 28.7% (inactive), the inhibition [10] was 22.5% (inactive) and the inhibition [11] was 33.5% (inactive).
For CCOC(=O)c1[nH]c2ccc(OC)cc2c1NC(=O)CCN1CCC(C)CC1, the cell count [1] was 568, the inhibition [1] was -0.3% (inactive) and the inhibition of aggregation [2] was 6.8% (inactive). The nuclei count [2] was 110%, the inhibition [3] was -54.8% (inactive) and the nuclei count [3] was 115%. The z-score [4, 14] was 0.39, the z-score [4, 15] was -0.288 and the z-score [4, 16] was -0.933. The inhibition [5] was -8.59% (inactive), the fluorescence slope [6] was -0.339 (inactive) and the NADPH fluorescence slope [7] was -3.9e-05 (inactive). The slope [8] was 0.00576 (inactive), the fluorescence slope [12] was 0.00353 (inactive) and the outcome [13] was “inactive”. The inhibition [9] was 29.3% (inactive), the inhibition [10] was -0.0655% (inactive) and the inhibition [11] was 13.6% (inactive).
